Reference: PubChem BioAssay (EPA / NIEHS)
The source made the active and inactive calls. The calls were made as follows: active = hit-call score of the fitted dose curve at least 0.9, where 1 is the maximum; inactive = score below 0.9.

Test: ATG_PXRE_CIS: Attagene CIS-FACTORIAL HepG2 Assay for human Pregnane X Receptor Element (PXRE) (AID 2282957)
Settings: HepG2 Attagene CIS-FACTORIAL PXRE reporter, mRNA; actives raise or lower the signal
Protocol: ATG_CIS is a cell-based, multiplexed-readout assay that uses HepG2, a human liver cell line, with measurements taken at 24 hours after chemical dosing in a 24-well plate.ATG_PXRE_CIS is one of 52 assay component(s) measured or calculated from the ATG_CIS assay. It is designed to make measurements of mRNA induction, a form of inducible reporter, as detected with fluorescence intensity signals by Reverse transcription polymerase chain reaction (RT-PCR) and Capillary electrophoresis technology.Data from the assay component ATG_PXRE_CIS was analyzed into 1 assay endpoint. This assay endpoint, ATG_PXRE_CIS, was analyzed with bidirectional fitting relative to DMSO as the negative control and baseline of activity. Using a type of inducible reporter, measures of mRNA for gain or loss-of-signal activity can be used to understand the reporter gene at the transcription factor-level as they relate to the gene NR1I2. Furthermore, this assay endpoint can be referred to as a primary readout, because this assay has produced multiple assay endpoints where this one serves a reporter gene function. To generalize the intended target to other relatable targets, this assay endpoint is annotated to the nuclear receptor intended target family, where the subfamily is non-steroidal.
Human liver HepG2 cells are transiently transfected with multiple reporter transcription units (MRTUs) in 6-well plates using FuGene 6 reagent (Roche; 3 ml FuGene/1 mg DNA). The MRTU constructs are regulated by a cis-regulating element (promoter). […] A major difference between the CIS and TRANS system is that in CIS activities of endogenous TFs are measured, whereas the TRANS assay evaluates changes in activities of exogenous, chimeric NR-Gal4 proteins. […] At the end of 24 hour incubation, total RNA was isolated using TriZol reagent (Invitrogen). The isolated RNA is then reverse-transcribed using oligo(dT) primer and Mo-MLV reverse transcriptase (Invitrogen) with DNAse I (Ambion) treatment for 30 min. The one-tenth of the produced cDNA was amplified by PCR using Taq DNA polymerase (Invitrogen) and two reporter sequence-specific primers. The PCR products were fluorescently labeled by primer extension with 6-arboxyfluorescein (6-FAM) 5'-labeled reporter sequence-specific primer (2 min at 95 C, 20 s at 68 C and 10 min at 72 C) and these products were digested with 5U of HpaI (New England Biolabs) for 2h at 37 C. The fragments were purified using Qiaquick PCR columns (Qiagen), analyzed on an ABI 3130xL genetic analyzer (Applied Biosystems) with peak positions identified by using a set of X-rhodamine (ROX)-labeled MapMarker1000 molecular weight standards (BioVentures). The raw capillary electrophoresis data was processed using Attagraph software (Attagene).

Row | SMILES | AC50 | outcome
1 | Nc1ccccc1C(=O)OCCc1ccccc1 | 12.3 µM (active) | 
2 | [Cl][Sb]([Cl])[Cl] |  | inactive
3 | N#CCCCl |  | inactive
4 | O=C=Nc1ccccc1 | 11.7 µM (active) | 
5 | CN(C)N |  | inactive
6 | COC(C)(C)CCC[C@H](C)C/C=C/C(C)=C/C(=O)OC(C)C | 1.43 µM (active) | 
7 | CCN(CC)C(=S)S | 22.7 µM (active) | 
8 | CC(C)(C)C(=O)CCl |  | inactive
9 | CCCCCc1cc(O)cc(O)c1 | 9.47 µM (active) | 
10 | O=[N+]([O-])O.O=[N+]([O-])O.[Cd] | 0.872 µM (active) | 
11 | CC(=O)C=Cc1ccccc1 | 26 µM (active) | 
12 | C=C(Cl)CCl | 52 µM (active) | 
13 | O=C1Nc2ccc(Cl)cc2C(c2ccccc2)=NC1O (stereo not given) |  | inactive
14 | Cc1ncc(C[n+]2csc(CCO)c2C)c(N)n1 |  | inactive
15 | CCC(=O)c1ccc(Cl)cc1 |  | inactive
16 | CCCOC(=O)c1ccccc1C(=O)OCCC | 28.9 µM (active) | 
17 | Clc1ccc(-c2ccccc2)cc1 | 42.7 µM (active) | 
18 | Cc1ccccc1CCl |  | inactive
19 | N#CCNCC#N |  | inactive
20 | CSc1nc(N=[N+]=[N-])nc(NC(C)C)n1 | 27.2 µM (active) | 

Row | SMILES | AC50 | outcome
21 | O=C(O)CCCc1ccc(N(CCCl)CCCl)cc1 |  | inactive
22 | C#CC1(O)CCCCC1 |  | inactive
23 | COC(=O)c1ccccc1S(=O)(=O)NC(=O)Nc1nc(C)cc(C)n1 |  | inactive
24 | c1ccc(P(c2ccccc2)c2ccccc2)cc1 | 4.59 µM (active) | 
25 | NNc1ccccc1 | 38.9 µM (active) | 
26 | O=P1(NCCCl)OCCCN1CCCl (stereo not given) | 50.2 µM (active) | 
27 | C[C@]12CCC(=O)C(O)=C1CC[C@@H]1[C@@H]2CC[C@]2(C)C(=O)CC[C@@H]12 | 11.2 µM (active) | 
28 | C=CC(=O)OC |  | inactive
29 | BrCBr |  | inactive
30 | O=P(O)(Oc1ccccc1)Oc1ccccc1 | 74.2 µM (active) | 
31 | N#Cc1cccc(C#N)c1 |  | inactive
32 | CC(=O)c1cc2c(cc1C)C(C)(C)C(C)CC2(C)C (stereo not given) | 2.25 µM (active) | 
33 | C[N+](C)(C)CC(=O)[O-] |  | inactive
34 | O=C(O)c1cc[c]([Hg][Cl])cc1 |  | inactive
35 | c1ccc2c(c1)CCCC2 |  | inactive
36 | CCC(C)c1cc([N+](=O)[O-])cc([N+](=O)[O-])c1OC(=O)C=C(C)C (stereo not given) | 0.787 µM (active) | 
37 | [N-]=[N+]=CC(=O)OC[C@H](N)C(=O)O | 26 µM (active) | 
38 | CN(C)C(=O)C(c1ccccc1)c1ccccc1 | 9.67 µM (active) | 
39 | C=CCc1ccc(OC(=O)Cc2ccccc2)c(OC)c1 | 8.28 µM (active) | 
40 | CC(C)(O)C#N | 27.4 µM (active) | 
